Source: PubChem
CYP2C19 activ: human CYP2C19 activators, primary screen, biochemical, luminescence; 96,000 tested, under 10 active; activation factor at 5 µM; Cytochrome P450 2C19 (Homo sapiens), P33261; recombinant CYP2C19, luciferin-H EGE luminescence; active compounds read high; 0 = fully inhibited enzyme, 1 = untreated enzyme;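 active = activation factor of at least 2 at 5 µM in the primary screen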
sEH activator: soluble epoxide hydrolase activators, primary screen, biochemical, human sEH | Bifunctional epoxide hydrolase 2 (Homo sapiens), P34913 | hit rate 0.04% among 91,000 | activation, % at 2 µM | purified human sEH enzymatic activity, activator screen; in the data active = activation above about 37%
CYP2C9 activ: human CYP2C9 activators, primary screen, biochemical, luminescence. Cytochrome P450 2C9 (Homo sapiens), P11712. recombinant CYP2C9, luciferin-H conversion; active compounds read high; factor 1 = untreated enzyme, 0 = blocked. activation factor at 5 µM. hit rate 1.4% among 96,000;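 active = activation factor of 2 or more for CYP2C9 at a 5 µM dose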
Target sequence (P11712 whole entry, looked up): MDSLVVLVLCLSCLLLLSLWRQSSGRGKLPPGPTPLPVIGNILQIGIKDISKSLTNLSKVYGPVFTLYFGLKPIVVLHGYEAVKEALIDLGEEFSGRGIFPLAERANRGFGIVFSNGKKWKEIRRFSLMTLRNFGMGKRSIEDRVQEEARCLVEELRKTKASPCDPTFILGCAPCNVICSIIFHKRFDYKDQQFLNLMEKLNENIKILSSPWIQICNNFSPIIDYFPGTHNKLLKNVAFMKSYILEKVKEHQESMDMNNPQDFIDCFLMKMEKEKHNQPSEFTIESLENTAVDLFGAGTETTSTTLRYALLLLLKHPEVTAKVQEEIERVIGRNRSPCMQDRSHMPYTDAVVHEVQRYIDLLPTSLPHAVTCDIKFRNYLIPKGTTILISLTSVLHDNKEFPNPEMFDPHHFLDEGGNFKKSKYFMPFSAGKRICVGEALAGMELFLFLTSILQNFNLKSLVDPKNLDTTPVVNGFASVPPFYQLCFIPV
sEH inh: soluble epoxide hydrolase inhibitors, primary screen, biochemical, human sEH. recombinant human sEH enzymatic activity assay. hit rate 0.34% among 91,000. inhibition, % at 2 µM; in the data active = inhibition above about 80%
CYP2C9 inh: blockers of cytochrome P450 2C9 activity – biochemical, luminescence, ADME assay, primary screen | P11712 | CYP2C9 Supersomes, luciferin-H conversion | inhibition, % at 5 µM | hit rate 20% among 96,000 | AID 777, 2007;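 active = blocking of liver enzyme CYP2C9 beyond about 50% at 5 µM, limit read from the data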
CYP2C19 inhib: blockers of cytochrome P450 2C19 activity – biochemical, luminescence, ADME assay, primary screen; P33261; CYP2C19 Supersomes, luciferin-H EGE luminescence, 30 min; inhibition, % at 5 µM; hit rate 21% among 96,000; AID 778, 2007;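 active = CYP2C19 inhibition above a set limit at 5 µM in the primary screen, cut at about 50% in these data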
Each line names hits and unclear results; the compound was inactive in the other large screens. This is a sample that favours compounds with a hit; in the whole collection about 27% have one here.

COc1cccc(-c2csc(N3CCN(C(=S)Nc4ccccc4Cl)CC3)n2)c1	CYP2C9 inh 64, CYP2C19 inhib 73
CC(/C=N/NC(=O)c1cccnc1)=C\c1ccco1	none
Nn1c(SC/C=C/c2ccccc2)nnc1-c1cccnc1	none
CCOC(=O)c1ccc(NC(=O)CC2Sc3ncnn3C2=O)cc1 (stereo unspecified)	none
COc1ccc(OC)c(-c2[nH]nc3c2C(c2ccco2)C(C#N)=C(N)O3)c1 (stereo unspecified)	CYP2C19 inhib 80.4
COC(=O)C1=C(N)Oc2cc(C)n(CCCn3ccnc3)c(=O)c2C1c1cccc(Cl)c1 (stereo unspecified)	CYP2C9 inh 92, CYP2C19 inhib 83 (no result: sEH activator, sEH inh)
CCOC(=O)c1cnn(-c2nc(SC)nc3sc4c(c23)CCCC4)c1N	CYP2C9 inh 63
Cn1cc(S(=O)(=O)CC(=O)Nc2ccc3c(c2)OCO3)c2ccccc21	none (no result: CYP2C19 activ, CYP2C9 activ, CYP2C9 inh, CYP2C19 inhib)
COc1cccc2cc(C(=O)N3CCN(C(=O)c4ccco4)CC3)c(=O)oc12	none
CN(C1CCCCC1)S(=O)(=O)c1ccc(NC(=O)c2ccco2)cc1	none
Cc1oc(-c2nc3ccccc3n2C)cc1C(=O)c1ccccc1	none (no result: CYP2C19 activ, CYP2C9 activ, CYP2C9 inh, CYP2C19 inhib)
Cc1ccccc1NC(=O)c1ccc(CN2CCc3ccccc3C2)cc1	none
CCS(=O)(=O)N1CCN(c2ccc([N+](=O)[O-])c(NC(C)c3ccccc3)c2)CC1 (stereo unspecified)	CYP2C9 inh 66, CYP2C19 inhib 51
CCOC(=O)C1CCCN(Cc2nc(N)nc(Nc3ccc(OC)cc3)n2)C1 (stereo unspecified)	none
O=C1c2ccccc2C(=O)N1CCc1nc(-c2ccccn2)no1	none (no result: sEH activator, sEH inh)
O=C(NCCc1ccncc1)Nc1ccccc1Cl	CYP2C9 inh 82, CYP2C19 inhib 89
CCCCN(CCCC)S(=O)(=O)c1ccc(SCC(=O)OCC)c([N+](=O)[O-])c1	CYP2C9 inh 67
CCC(Sc1nc2ccccc2c(=O)n1CC1CCCO1)C(=O)NCc1cccnc1 (stereo unspecified)	CYP2C9 inh 76
COc1cccc(-c2nn3c(-c4cc(C)[nH]n4)nnc3s2)c1	none
CCOc1ccc(-n2c(SCC(=O)Nc3ccc(OC)cc3OC)nc3c(c2=O)SCC3)cc1	none
CCN(CCCNC(=O)CC(C(=O)N1CCc2ccccc21)n1ccnc1)c1cccc(C)c1 (stereo unspecified)	CYP2C19 inhib 94
O=C1CCC(=O)N1c1nc2n(n1)C(c1ccccc1)C=C(c1ccc(Br)cc1)N2 (stereo unspecified)	CYP2C9 inh 61
COc1ccc(/C=N/O)cc1COc1ccc(NC(C)=O)cc1	none (no result: CYP2C19 activ, CYP2C9 activ, CYP2C9 inh, CYP2C19 inhib)
COc1ccc(C(=O)Nc2ccccc2)cc1S(=O)(=O)Nc1cc(C)on1	none
COc1ccc(CC(=O)Nc2nnc(C)s2)cc1	none
CCOc1ccc(-c2cc(CCCC(=O)NCc3cccnc3)no2)cc1	none (no result: sEH activator, sEH inh)
COc1ccc(-c2nnn(CC(=O)N(C3CCCCC3)C(C)C(=O)NC3CCCC3)n2)cc1OC (stereo unspecified)	CYP2C9 inh 67.6, CYP2C19 inhib 82.7
O=C(Nc1ccc2c(c1)OCO2)C1(S(=O)(=O)c2ccc(Cl)cc2)CC1	CYP2C9 inh 84.7
O=S1(=O)C=C(Sc2nc3cc(Cl)ccc3o2)c2ccccc21	CYP2C19 inhib 65.6
Cn1c(C(C#N)C(=O)c2sc3ccccc3c2Cl)nc2ccccc21 (stereo unspecified)	CYP2C9 inh 71
Cn1c(=O)c2c(nc(CN3CCN(C(=O)c4ccco4)CC3)n2CCCc2ccccc2)n(C)c1=O	CYP2C9 inh 85
CO/N=C(\Cn1ncc(NC2CCCCC2)c(Br)c1=O)c1ccc(Cl)cc1	CYP2C9 inh 54
COc1ccc(-c2n[nH]c(C)c2-c2ccc(Cl)cc2)c(O)c1	CYP2C19 inhib 63.3
COc1ccc(S(=O)(=O)NC(C(C)C)C(C)C)cc1OC	none (no result: CYP2C19 activ, CYP2C9 activ, CYP2C9 inh, CYP2C19 inhib)
OCCN(Cc1ccccc1)CC1CC2C=CC1C2 (stereo unspecified)	none
COc1ccc(CC/C(=N\O)C2(O)CCCCC2)cc1	CYP2C9 inh 70, CYP2C19 inhib 58
Cc1noc(C)c1CN1C(=O)NC(Cc2ccccc2)(Cc2ccccc2)C1=O	none (no result: sEH activator, sEH inh)
COC(=O)c1ccccc1NC(=O)CSc1nnc(-c2cccnc2)n1C	none (no result: CYP2C19 activ, CYP2C9 activ, CYP2C9 inh, CYP2C19 inhib)
COc1ccc(C(=O)COC(=O)CCn2nnc(-c3cccs3)n2)cc1	none
CCc1c(C)nc(N)n2c(SCC(=O)Nc3ccccc3)nnc12	none
Cc1ccc2nsnc2c1S(=O)(=O)N1CCN(Cc2ccc3c(c2)OCO3)CC1	CYP2C9 inh 72.9, CYP2C19 inhib 97.3
COc1ccc(-c2nc3n(n2)C(c2ccncc2)C(C(N)=O)=C(C)N3)cc1 (stereo unspecified)	none
CC1(C)Cc2c(ccc3ccccc23)/C(=C/C#N)N1	none
CCOCCCNC(=O)c1ccccc1Br	none
Cc1ccc(S(=O)(=O)NCCC(=O)NCc2ccc3c(c2)OCO3)cc1C	CYP2C9 activ 2.1
CCOC(=O)c1sc(C)c2c1NC(C)(c1cccs1)NC2=O (stereo unspecified)	CYP2C9 inh 63
CCCC(c1nnnn1C(C)(C)CC)N(CCCO)Cc1cc2cc(C)cc(C)c2[nH]c1=O (stereo unspecified)	CYP2C9 inh 52.8
CCCC1(c2ccccc2)NC(=O)N(CC(=O)Nc2sc(-c3ccccc3)cc2C(=O)OCC)C1=O (stereo unspecified)	CYP2C9 inh 60
CC(Cc1ccccc1)N/C=C1\CC(=O)NC1=O (stereo unspecified)	none
Cc1ccc(-n2c(SCC(N)=O)nc3c([nH]c4ccccc43)c2=O)cc1	CYP2C9 inh 79 (no result: sEH activator, sEH inh)
CCN(CC)c1nc(N)c2c(N)n(-c3ccccc3C)c(=S)c(C#N)c2c1C#N	none
Cc1ccccc1Cc1c(C)nc2c(C(=O)N3CCN(Cc4ccc5c(c4)OCO5)CC3)cnn2c1C	none (no result: CYP2C19 activ, CYP2C9 activ, CYP2C9 inh, CYP2C19 inhib)
Cc1ccc(Cn2ncc3c(N4CCOCC4)ncnc32)cc1	none
Cc1ccccc1NC(=O)CN1C(=O)COc2ccc(Cl)cc21	CYP2C9 inh 55, CYP2C19 inhib 97
[2H]c1c([2H])c([2H])c(-c2nc(N3CCCCCC3)sc2C(=O)c2ccccc2)c([2H])c1[2H]	none
Cc1nc(NC(=O)CC(C)C)sc1-c1csc(Nc2ccc(Cl)cc2)n1	CYP2C19 inhib 51
Cc1cc(C(=O)CN2C(=O)NC(Cc3c[nH]c4ccccc34)C2=O)c(C)n1C (stereo unspecified)	CYP2C19 inhib 67
Cc1ccc(C(=O)Nc2cnc3sc(C)nn3c2=O)cc1	none
COCCN1C(=O)c2ccccc2C(C(=O)N2CCN(c3ccccc3)CC2)C1c1ccc(F)cc1 (stereo unspecified)	CYP2C9 inh 71
